From publication PMC4053984, “DNA binding specificities of the long zinc-finger recombination protein PRDM9” come the findings set out here.

The target in the assay is PRDM9Cst (Mus musculus (CAST/EiJ)). Description: competition EMSA; competition against biotin-labeled 75-bp Hlx1 B6 oligo; 10 mM Tris pH 7.5, 50 mM KCl, 1 mM DTT, 50 ng/ul poly(dI/dC), 0.05% NP-40, crude E. coli extract 3 ul in 20 ul; 1 h with unlabeled competitor, then 4 h with biotin-labeled 75-bp Hlx1; temperature not stated; high values mean tight binding. The following applies: tags: N-terminal His tag (pBAD/HisB); dsDNA, one strand shown.
Sequence of PRDM9Cst (Mus musculus (CAST/EiJ)) (chain, as listed by the source): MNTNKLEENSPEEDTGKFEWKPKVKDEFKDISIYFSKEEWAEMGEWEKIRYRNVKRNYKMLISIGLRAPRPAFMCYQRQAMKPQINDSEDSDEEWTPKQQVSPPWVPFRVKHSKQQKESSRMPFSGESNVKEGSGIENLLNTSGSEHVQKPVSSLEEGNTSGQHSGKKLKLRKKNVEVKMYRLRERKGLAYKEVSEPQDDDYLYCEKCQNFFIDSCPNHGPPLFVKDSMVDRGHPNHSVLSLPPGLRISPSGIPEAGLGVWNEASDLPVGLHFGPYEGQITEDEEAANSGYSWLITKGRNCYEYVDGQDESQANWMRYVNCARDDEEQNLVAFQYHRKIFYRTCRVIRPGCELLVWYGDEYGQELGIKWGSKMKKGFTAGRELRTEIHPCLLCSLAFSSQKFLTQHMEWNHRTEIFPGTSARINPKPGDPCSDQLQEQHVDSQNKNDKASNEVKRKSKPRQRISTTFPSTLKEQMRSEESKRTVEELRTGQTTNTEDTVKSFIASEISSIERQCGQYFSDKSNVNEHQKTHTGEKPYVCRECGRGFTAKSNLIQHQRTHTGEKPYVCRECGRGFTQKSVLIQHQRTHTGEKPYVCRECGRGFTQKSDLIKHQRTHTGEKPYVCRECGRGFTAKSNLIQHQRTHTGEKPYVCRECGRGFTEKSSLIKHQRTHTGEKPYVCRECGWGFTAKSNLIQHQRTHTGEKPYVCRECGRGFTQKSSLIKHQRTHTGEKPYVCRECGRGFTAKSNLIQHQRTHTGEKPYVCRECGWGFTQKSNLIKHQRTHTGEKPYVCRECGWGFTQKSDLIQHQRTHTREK
With ATAGTGTGCAGACTTGGACCCTGCCCTTTCTTA, the binding signal is 0.13 Bmut (0 = wild type, -1 = scrambled).
The same measure for ATAGTGTGCAGACTTAGACCCTGCCCTTTCTTT: -0.1 Bmut (0 = wild type, -1 = scrambled); for GTAGTGTGCAGACTTGGACCCTGCCCTTTCTTT: 0 Bmut (0 = wild type, -1 = scrambled).
Then ATAGTGTGCAGACTTGGACACTGCCCTTTCTTT, with -0 Bmut (0 = wild type, -1 = scrambled); and ATAGTGTGCAGACTTGGACCCTGCCCTCTCTTT, with -0.1 Bmut (0 = wild type, -1 = scrambled); and ATAGTGTGCAGACTTGGAGCCTGCCCTTTCTTT, with -0.5 Bmut (0 = wild type, -1 = scrambled).
Then ATAGTGTGCAGACTTGGACCCTGCCCATTCTTT, with 0.09 Bmut (0 = wild type, -1 = scrambled); and ATATTGTGCAGACTTGGACCCTGCCCTTTCTTT, with 0.3 Bmut (0 = wild type, -1 = scrambled); and ATAGTGTGCAGACTTGGACCCAGCCCTTTCTTT, with 0.01 Bmut (0 = wild type, -1 = scrambled).
